Test results taken from the supplement of paper PMC13380429.
Structures can show the parent of a compound that is named as a salt. Unmarked numbers belong to inactive results.

Test system: Vero E6 infected with SARS-CoV-2
Test: inhibition of SARS-CoV-2 cytopathic effect; higher = more antiviral protection, active = above 15
Settings: 48 h

SMILES	inhibition of SARS-CoV-2 cytopathic effect (1 nM)	inhibition of SARS-CoV-2 cytopathic effect (8.33 nM) [%]	inhibition of SARS-CoV-2 cytopathic effect (100 nM) [%]	inhibition of SARS-CoV-2 cytopathic effect (833.33 nM) [%]	inhibition of SARS-CoV-2 cytopathic effect (10000 nM) [%]
Cc1oc2ccccc2c1CNC(=O)NCc1cccs1	-0.41%	1.63	0.18	-0.46	3.09
O=C(O)C(=O)CBr [3-bromopyruvate]	-3.69%	1.4	4.96	0.7	1.43
CN(C)CC/C=C1/c2ccccc2Sc2ccc(Cl)cc21 [chlorprothixene]	5.54%	3.98	-4.95	-3.59	-1.82
Nc1nccc(Oc2ccc(NC(=O)c3c[nH]cc(-c4ccc(F)cc4)c3=O)cc2F)c1Cl [metatinib]	0.06%	0.76	0.97	4.29	-2.56
NC/C(=C/F)CCc1ccc(F)cc1 [mofegiline]	3.65%	2.09	1.29	-1.58	-3.87
CN(C)CCOC(c1ccccc1)c1ccccc1.Cn1c(=O)c2[nH]c(Cl)nc2n(C)c1=O [dimenhydrinate]	1.11%	-2	0.95	0.58	0.68
O=C(O)CCCCCCCC(=O)O [azelaic-acid]	24.2% (active)	0.49	-0.06	0.7	-3.28
CCOc1ccc2nc(SCCN3CCOCC3)[nH]c2c1 [afobazole]	0.28%	0.47	-1.23	-0.04	1.56
CCOc1ccccc1C(N)=O [ethenzamide]	5.35%	3.1	2.44	2.62	4.34
CC(C(=O)O)c1ccc(N2Cc3ccccc3C2=O)cc1 (stereo not given) [indoprofen]	0.91%	0.93	0.86	1.21	0.49
Cc1cc(Cn2nnc3c(-c4ccco4)nc(N)nc32)ccc1N [vipadenant]	3.17%	2.89	2.73	-0.18	0.65
CC(O)COC[C@H]1O[C@@H]2O[C@H]3[C@H](O)[C@@H](O)[C@@H](O[C@H]4[C@H](O)[C@@H](O)[C@@H](O[C@H]5[C@H](O)[C@@H](O)[C@@H](O[C@H]6[C@H](O)[C@@H](O)[C@@H](O[C@H]7[C@H](O)[C@@H](O)[C@@H](O[C@H]8[C@H](O)[C@@H](O)[C@@H](O[C@H]1[C@H](O)[C@H]2O)O[C@@H]8COCC(C)O)O[C@@H]7COCC(C)O)O[C@@H]6COCC(C)O)O[C@@H]5COCC(C)O)O[C@@H]4COCC(C)O)O[C@@H]3COCC(C)O (stereo partly drawn) [hydroxypropyl-beta-cyclodextrin]	1.48%	-0.26	1.56	0.29	0.7
COc1cc(N2CCOCC2)ccc1Nc1ncc(Cl)c(Nc2ccccc2NS(C)(=O)=O)n1	0.93%	2.59	2.32	-2.21	-13.2
CCCCC(=O)O[C@]1(C(=O)CO)CC[C@H]2[C@@H]3CCC4=CC(=O)CC[C@]4(C)[C@H]3[C@@H](O)C[C@@]21C [hydrocortisone-valerate]	-0.15%	3.88	4.88	4.12	-1.55
C[C@@H](c1ncncc1F)[C@](O)(Cn1cncn1)c1ccc(F)cc1F [voriconazole]	0.72%	2.08	-2.48	-0.46	1.37
N[C@@H](C(=O)O)c1ccc(C(=O)O)c(C(=O)O)c1 (racemic)	2.59%	0.287	1.6	-2.93	-0.293
N=C(N)Nc1ccc(C(=O)Oc2ccc3cc(C(=N)N)ccc3c2)cc1 [nafamostat]	1.66%	4.06	4.33	3.65	4.81

SMILES	inhibition of SARS-CoV-2 cytopathic effect (1 nM)	inhibition of SARS-CoV-2 cytopathic effect (8.33 nM) [%]	inhibition of SARS-CoV-2 cytopathic effect (100 nM) [%]	inhibition of SARS-CoV-2 cytopathic effect (833.33 nM) [%]	inhibition of SARS-CoV-2 cytopathic effect (10000 nM) [%]
Cn1cc(C[C@@H](N)C(=O)O)c2ccccc21 [indoximod]	-3.51%	-2.58	-2.33	-1.85	-1.3
CCSC(=N)N [EIT-hydrobromide]	0.03%	-1.2	-0.94	-0.69	-1.4
c1ccc2c(c1)CCCc1cc(NCCN3CCOCC3)nnc1-2	0.07%	1.77	1.8	1.51	0.84
CS(=O)(=O)Nc1ccc(-c2coc3cc(OCc4cccc(C(=O)O)c4)ccc3c2=O)cc1	-0.72%	1.73	-1.1	-0.83	-0.08
Cc1cnc(-c2ccccc2C(C)C)nc1NCc1ccc(-n2ccnn2)cc1	-3.33%	-2.94	-0.44	0.3	1.03
CN(C/C=C/C#CC(C)(C)C)Cc1cccc2ccccc12 [terbinafine]	5.77%	2.3	8.59	6.27	8.15
CC(C)c1cc(-c2ccc(F)c3ccccc23)nc(N)n1	0.6%	1.62	-1.61	-3.71	-2.34
CCOC(=O)N1CSC[C@H]1C(=O)O [telmesteine]	1.96%	2.23	2.74	4.95	-0.12
CCCc1nc(C)c2c(=O)nc(-c3cc(S(=O)(=O)N4CCN(CC)CC4)ccc3OCC)[nH]n12 [vardenafil]	-1.45%	-1.02	0.46	-0.81	1.4
N#Cc1c(-c2ccccc2)cc(-c2cc(Br)ccc2O)[nH]c1=O	0.98%	2.69	3	2.87	3.55
O=C(NC(=O)c1c(F)cccc1F)Nc1cc(Cl)c(OC(F)(F)C(F)C(F)(F)F)cc1Cl (stereo not given) [lufenuron]	1.67%	2.18	-1.16	2.95	1.2
O=C1C(Cl)=C(NCCN2CCOCC2)C(=O)c2ncccc21	-0.37%	1.19	1.71	6	-17.2
N#CC[C@@H](C1CCCC1)n1cc(-c2ncnc3[nH]ccc23)cn1 [ruxolitinib-(S)]	-2.23%	-0.87	-1.21	0.43	-3.24
COc1ccc(CN2CCN(C(c3ccc(F)cc3)c3ccc(F)cc3)CC2)c(OC)c1OC [lomerizine]	1.2%	-4.42	-2.46	-4.97	-3.64
CC(C)(C)OC(=O)c1ncn2c1[C@@H]1CCCN1C(=O)c1c(Br)cccc1-2 [bretazenil]	-1.38%	-4.36	-1.99	-3.96	-1.07
CCC(N)C(O)c1ccc(O)c(O)c1 (stereo not given) [ethylnorepinephrine]	-0.61%	0.7	0.54	-1.28	-0.69
CO[C@@H](C(=O)N1Cc2[nH]nc(NC(=O)c3ccc(N4CCN(C)CC4)cc3)c2C1)c1ccccc1 [danusertib]	2.82%	2.41	-1.12	-0.08	-3.74
